Laboratory results reported in the supplement of paper PMC10849652.
Targets with a hit are over-represented here; the source holds about 7,900 in all. About 0.6% of all pairs of compound and target were hits.

Key:
Experiment in all cases: log2 fold change, soluble protein after heating vs DMSO (PISA); higher = thermal stabilisation; K562 cells, 10 uM, 30 min; active = over 0.2 and 3.5 SD of the protein, either way, in both replicates (recomputed)
[1] = compound: CS(=O)(=O)c1ccc(-c2cnc(N)c(C(=O)Nc3ccccc3)n2)cc1
Method in brief: (§1)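 Quantification of soluble protein used TMTpro 16plex LC-MS/MS, with channel sums equalised. Samples were the supernatant after 21,000xg for 90 min of pooled aliquots from K562 cells (2×10^6 cells/mL) treated with 10 μM compound for 30 min, heated for 3 min over 48°C-58°C, and extracted in PBS with 0.5% NP-40 at 4°C. Values, from duplicates, describe thermal stability against control samples on a log2 fold-change scale.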

[2] = compound: C[C@@H](Oc1cc(-c2cnn(C3CCNCC3)c2)cnc1N)c1c(Cl)ccc(F)c1Cl [crizotinib]
Method in brief: as §1

[3] = compound: C[C@@H]1COCCN1C2=NC(=NC(=C2)C3(CC3)S(=O)(=O)C)C4=C5C=CNC5=CC=C4
Method in brief: as §1

[4] = compound: C[C@H](C1=CC=C(C=C1)C(=O)NC2=C3C=CNC3=NC=C2)N
Method in brief: as §1

[5] = compound: C[C@H](Nc1ncnc2nc[nH]c12)c1cc2cccc(Cl)c2c(=O)n1-c1ccccc1 [duvelisib]
Method in brief: as §1

[6] = compound: Cc1cc(Nc2cc(CN3CCOCC3)c3nc(C)c(Cc4ccc(Cl)cc4F)n3n2)n[nH]1 [gandotinib]
Method in brief: as §1

[7] = compound: Cc1cc(Nc2cc(N3CCN(C)CC3)nc(Sc3ccc(NC(=O)C4CC4)cc3)n2)n[nH]1 [tozasertib]
Method in brief: as §1

[8] = compound: Cc1cc(SCc2sc(-c3ccc(C(F)(F)F)cc3)nc2C)ccc1OCC(=O)O
Method in brief: as §1

[9] = compound: Cc1ccc(-n2nc(C(C)(C)C)cc2NC(=O)Nc2ccc(OCCN3CCOCC3)c3ccccc23)cc1 [doramapimod]
Method in brief: as §1

[10] = compound: Cc1ccc(C(=O)N(CCCN)[C@@H](c2nc3cc(Cl)ccc3c(=O)n2Cc2ccccc2)C(C)C)cc1 [ispinesib]
Method in brief: as §1

[11] = compound: Cc1ccc(NC(=O)c2ccc(CN3CC[C@H](N(C)C)C3)c(C(F)(F)F)c2)cc1Nc1nccc(-c2cncnc2)n1 [bafetinib]
Method in brief: as §1

[12] = compound: Cc1cccc(CC(=O)N2CCc3c2ccc(-c2cn(C)c4ncnc(N)c24)c3F)n1
Method in brief: as §1

[13] = compound: Cc1cn(-c2cc(NC(=O)c3ccc(C)c(Nc4nccc(-c5cccnc5)n4)c3)cc(C(F)(F)F)c2)cn1 [nilotinib]
Method in brief: as §1

[14] = compound: Cc1nc(Nc2n[nH]c3c2CN(C(=O)N[C@H](CN(C)C)c2ccccc2)C3(C)C)c2sccc2n1
Method in brief: as §1

[15] = compound: Cc1nc(Nc2ncc(C(=O)Nc3c(C)cccc3Cl)s2)cc(N2CCN(CCO)CC2)n1 [dasatinib]
Method in brief: as §1

[16] = compound: Cc1ncc(-c2ccnc(Nc3ccc(S(C)(=O)=O)cc3)n2)n1C(C)C
Method in brief: as §1

[17] = compound: Cn1cc(-c2ccc3c(c2)CCN3C(=O)Cc2cccc(C(F)(F)F)c2)c2c(N)ncnc21
Method in brief: as §1

[18] = compound: Cn1cc(-c2ccc3nnc(C(F)(F)c4ccc5ncccc5c4)n3n2)cn1
Method in brief: as §1

[19] = compound: Cn1cncc1[C@@](N)(c1ccc(Cl)cc1)c1ccc2c(c1)c(-c1cccc(Cl)c1)cc(=O)n2C [tipifarnib]
Method in brief: as §1

[20] = compound: FC(F)(F)c1ccc(/C=C/c2nc(COc3ccc(CCCCn4ccnn4)cc3)co2)cc1 [mubritinib]
Method in brief: as §1

Measured: log2 fold change

SSX2 (UniProt Q16385)
Sequence of UniProt Q16385 (Q16385 whole entry, looked up): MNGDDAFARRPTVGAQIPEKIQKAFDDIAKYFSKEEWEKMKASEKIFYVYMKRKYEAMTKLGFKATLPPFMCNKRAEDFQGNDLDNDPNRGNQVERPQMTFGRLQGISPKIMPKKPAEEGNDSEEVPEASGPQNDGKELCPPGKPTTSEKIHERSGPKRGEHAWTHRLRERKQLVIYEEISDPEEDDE
inactive: [1] -0.024 | [2] 0.062 | [3] 0.05 | [4] 0.053 | [5] 0.036 | [6] -0.003 | [7] 0.031 | [8] -0.009 | [9] -0.043 | [10] -0.029 | [11] -0.098 | [12] -0.011 | [13] 0.003 | [14] -0.061 | [15] 0.014 | [16] -0.042 | [17] -0.039 | [18] 0.012 | [19] -0.015 | [20] -0.048

SLC25A4 (UniProt P12235)
Sequence of UniProt P12235 (P12235 whole entry, looked up): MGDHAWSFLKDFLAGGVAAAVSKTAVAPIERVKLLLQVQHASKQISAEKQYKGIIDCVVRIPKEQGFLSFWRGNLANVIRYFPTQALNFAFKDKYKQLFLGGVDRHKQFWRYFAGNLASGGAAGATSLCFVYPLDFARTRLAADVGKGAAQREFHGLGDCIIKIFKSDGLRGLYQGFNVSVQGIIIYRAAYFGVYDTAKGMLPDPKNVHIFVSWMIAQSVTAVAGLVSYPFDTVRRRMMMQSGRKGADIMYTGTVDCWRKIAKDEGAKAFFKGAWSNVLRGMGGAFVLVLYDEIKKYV
inactive: [1] 0.004 | [2] 0.112 | [3] 0.093 | [4] 0.01 | [5] 0.012 | [6] -0.004 | [7] -0.072 | [8] -0.034 | [9] -0.053 | [10] 0.028 | [11] -0.027 | [12] -0.097 | [13] -0.004 | [14] -0.03 | [15] 0.033 | [16] -0.014 | [17] 0.022 | [18] -0.005 | [19] 0.026 | [20] -0.024

SNX6 (UniProt Q9UNH7)
Sequence of UniProt Q9UNH7 (Q9UNH7 whole entry, looked up): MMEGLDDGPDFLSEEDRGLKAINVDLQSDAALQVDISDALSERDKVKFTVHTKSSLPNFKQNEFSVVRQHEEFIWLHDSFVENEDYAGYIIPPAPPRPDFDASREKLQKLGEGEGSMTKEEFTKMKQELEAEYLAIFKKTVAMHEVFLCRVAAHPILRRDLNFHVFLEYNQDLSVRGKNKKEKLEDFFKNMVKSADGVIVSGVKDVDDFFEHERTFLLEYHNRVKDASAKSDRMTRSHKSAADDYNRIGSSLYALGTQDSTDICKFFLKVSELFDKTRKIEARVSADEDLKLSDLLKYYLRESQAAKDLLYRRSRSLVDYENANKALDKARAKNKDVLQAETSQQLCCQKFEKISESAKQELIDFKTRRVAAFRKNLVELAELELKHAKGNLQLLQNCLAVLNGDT
active: [6] -0.5 | [16] -0.47
inactive: [1] -0.169 | [2] -0.323 | [3] -0.014 | [4] -0.033 | [5] -0.277 | [7] -0.118 | [8] 0.061 | [9] -0.036 | [10] -0.281 | [11] -0.132 | [12] 0.138 | [13] -0.214 | [14] 0.012 | [15] -0.176 | [17] 0.094 | [18] 0.019 | [19] -0.045 | [20] 0.058

TBK1 (UniProt Q9UHD2)
Sequence of UniProt Q9UHD2 (Q9UHD2 whole entry, looked up): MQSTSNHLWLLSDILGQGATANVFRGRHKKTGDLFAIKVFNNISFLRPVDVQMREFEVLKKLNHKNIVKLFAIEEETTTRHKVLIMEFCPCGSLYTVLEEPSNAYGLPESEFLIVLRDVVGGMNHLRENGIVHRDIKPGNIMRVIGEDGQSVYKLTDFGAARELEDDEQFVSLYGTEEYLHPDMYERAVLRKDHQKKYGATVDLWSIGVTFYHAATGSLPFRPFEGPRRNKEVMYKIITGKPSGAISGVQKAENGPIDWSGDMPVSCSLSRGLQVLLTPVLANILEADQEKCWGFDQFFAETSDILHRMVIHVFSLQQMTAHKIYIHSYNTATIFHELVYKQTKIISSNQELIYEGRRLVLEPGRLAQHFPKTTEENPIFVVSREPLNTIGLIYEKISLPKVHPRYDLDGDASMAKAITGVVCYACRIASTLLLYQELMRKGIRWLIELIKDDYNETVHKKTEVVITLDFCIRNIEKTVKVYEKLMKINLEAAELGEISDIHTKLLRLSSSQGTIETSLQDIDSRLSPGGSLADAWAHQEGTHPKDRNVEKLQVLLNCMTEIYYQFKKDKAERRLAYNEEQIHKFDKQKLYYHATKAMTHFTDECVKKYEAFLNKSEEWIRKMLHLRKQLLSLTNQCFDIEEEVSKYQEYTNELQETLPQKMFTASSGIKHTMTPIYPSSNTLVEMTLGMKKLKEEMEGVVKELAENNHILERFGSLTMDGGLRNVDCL
inactive: [1] -0.027 | [3] -0.021 | [4] 0.043 | [5] 0.082 | [6] 0.237 | [7] 0.129 | [8] 0.175 | [9] 0.013 | [10] -0.18 | [11] -0.035 | [12] -0.024 | [13] -0.114 | [15] -0.096 | [16] 0.012 | [17] 0.055 | [18] -0.002 | [19] -0.103 | [20] -0.038
active: [2] 0.489 | [14] 0.911

STARD3NL (UniProt O95772)
active: [2] -0.448
inactive: [1] -0.011 | [3] 0.055 | [4] -0.067 | [5] 0.111 | [6] -0.14 | [7] 0.03 | [8] -0.058 | [9] 0.063 | [10] -0.256 | [11] 0.011 | [12] -0.008 | [13] -0.007 | [14] 0.027 | [15] 0.075 | [16] -0.001 | [17] -0.048 | [18] 0.025 | [19] -0.064 | [20] -0.006

STEAP3 isoform 2 (UniProt Q658P3)
inactive: [1] 0.065 | [2] -0.003 | [3] 0.022 | [4] -0.013 | [5] 0.054 | [6] -0.032 | [7] -0.006 | [8] 0.012 | [9] 0.003 | [10] -0.159 | [11] -0.044 | [12] 0.058 | [13] -0.001 | [14] -0.061 | [15] -0.028 | [16] 0.03 | [17] 0.039 | [18] 0.11 | [19] -0.085 | [20] -0.034

SPTBN4 (UniProt Q9H254)
Sequence of UniProt Q9H254 (Q9H254 whole entry, looked up): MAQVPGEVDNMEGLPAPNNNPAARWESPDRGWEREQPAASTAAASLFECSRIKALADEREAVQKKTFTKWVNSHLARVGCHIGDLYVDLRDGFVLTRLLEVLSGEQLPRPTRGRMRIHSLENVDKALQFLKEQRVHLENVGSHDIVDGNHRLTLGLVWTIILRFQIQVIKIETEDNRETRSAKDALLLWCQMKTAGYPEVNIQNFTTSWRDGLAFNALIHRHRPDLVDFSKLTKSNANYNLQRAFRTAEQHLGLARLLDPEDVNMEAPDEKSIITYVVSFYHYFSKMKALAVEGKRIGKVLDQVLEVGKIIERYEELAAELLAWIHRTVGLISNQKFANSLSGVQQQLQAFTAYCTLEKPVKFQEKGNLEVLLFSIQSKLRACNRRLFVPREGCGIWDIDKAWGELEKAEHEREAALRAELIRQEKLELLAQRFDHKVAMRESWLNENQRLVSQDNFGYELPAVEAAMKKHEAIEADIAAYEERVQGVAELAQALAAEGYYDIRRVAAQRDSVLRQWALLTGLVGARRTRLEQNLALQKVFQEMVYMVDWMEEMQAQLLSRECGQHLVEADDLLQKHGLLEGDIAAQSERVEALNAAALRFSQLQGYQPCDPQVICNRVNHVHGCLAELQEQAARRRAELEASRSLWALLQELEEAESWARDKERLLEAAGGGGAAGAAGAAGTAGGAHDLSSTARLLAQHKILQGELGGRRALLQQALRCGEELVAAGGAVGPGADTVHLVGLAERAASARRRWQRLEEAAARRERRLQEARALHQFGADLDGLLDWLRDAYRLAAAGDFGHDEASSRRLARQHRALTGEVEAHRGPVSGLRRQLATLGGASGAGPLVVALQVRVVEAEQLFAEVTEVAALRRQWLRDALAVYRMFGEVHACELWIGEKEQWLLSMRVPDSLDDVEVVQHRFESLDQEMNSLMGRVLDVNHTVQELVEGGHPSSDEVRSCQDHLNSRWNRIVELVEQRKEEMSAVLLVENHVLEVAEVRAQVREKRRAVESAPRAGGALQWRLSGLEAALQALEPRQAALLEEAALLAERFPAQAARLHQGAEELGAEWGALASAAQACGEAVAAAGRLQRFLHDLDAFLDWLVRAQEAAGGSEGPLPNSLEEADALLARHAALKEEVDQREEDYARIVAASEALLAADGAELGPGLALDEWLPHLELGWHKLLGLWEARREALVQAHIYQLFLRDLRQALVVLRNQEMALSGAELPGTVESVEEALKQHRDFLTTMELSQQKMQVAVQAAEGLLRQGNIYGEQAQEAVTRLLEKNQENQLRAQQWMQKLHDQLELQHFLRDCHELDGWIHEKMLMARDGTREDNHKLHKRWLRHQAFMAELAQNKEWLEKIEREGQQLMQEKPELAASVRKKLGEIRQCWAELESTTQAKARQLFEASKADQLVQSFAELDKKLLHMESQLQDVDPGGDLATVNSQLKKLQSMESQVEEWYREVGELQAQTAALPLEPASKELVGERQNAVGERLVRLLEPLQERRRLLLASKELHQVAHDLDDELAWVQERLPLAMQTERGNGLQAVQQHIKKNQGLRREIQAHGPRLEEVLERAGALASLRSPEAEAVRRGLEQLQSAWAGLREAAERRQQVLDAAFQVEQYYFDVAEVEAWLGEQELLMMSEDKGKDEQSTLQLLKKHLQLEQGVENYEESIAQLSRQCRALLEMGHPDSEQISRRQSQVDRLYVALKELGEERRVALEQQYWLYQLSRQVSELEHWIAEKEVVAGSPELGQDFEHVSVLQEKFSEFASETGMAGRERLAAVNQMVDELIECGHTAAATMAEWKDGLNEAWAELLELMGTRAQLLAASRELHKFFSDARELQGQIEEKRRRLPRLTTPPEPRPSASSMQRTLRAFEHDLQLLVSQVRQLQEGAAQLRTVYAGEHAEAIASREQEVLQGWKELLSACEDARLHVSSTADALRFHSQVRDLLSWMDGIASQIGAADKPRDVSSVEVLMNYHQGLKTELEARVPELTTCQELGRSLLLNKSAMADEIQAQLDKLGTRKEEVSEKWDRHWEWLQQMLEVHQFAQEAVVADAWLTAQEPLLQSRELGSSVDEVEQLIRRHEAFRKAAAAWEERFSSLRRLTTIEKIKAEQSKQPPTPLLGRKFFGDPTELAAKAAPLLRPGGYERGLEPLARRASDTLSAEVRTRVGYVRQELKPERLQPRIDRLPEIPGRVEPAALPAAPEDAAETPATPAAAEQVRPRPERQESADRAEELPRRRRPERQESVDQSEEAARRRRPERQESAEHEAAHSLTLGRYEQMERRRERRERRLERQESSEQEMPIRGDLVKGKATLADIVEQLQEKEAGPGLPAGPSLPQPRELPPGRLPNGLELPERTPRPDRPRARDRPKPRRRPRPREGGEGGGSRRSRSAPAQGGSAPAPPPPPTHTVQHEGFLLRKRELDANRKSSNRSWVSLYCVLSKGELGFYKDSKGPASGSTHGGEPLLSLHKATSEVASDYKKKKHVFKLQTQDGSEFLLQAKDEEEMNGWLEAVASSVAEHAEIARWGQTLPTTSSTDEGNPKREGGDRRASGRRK
inactive: [1] 0.026 | [2] 0.09 | [3] -0.024 | [4] 0.098 | [5] 0.007 | [6] -0.03 | [7] -0.039 | [8] -0.003 | [9] -0.03 | [10] 0.06 | [11] -0.036 | [12] -0.044 | [13] -0.167 | [14] 0.027 | [15] 0.017 | [16] -0.04 | [17] -0.014 | [18] 0.03 | [19] -0.09 | [20] 0.066

SNX2 (UniProt O60749)
Sequence of UniProt O60749 (O60749 whole entry, looked up): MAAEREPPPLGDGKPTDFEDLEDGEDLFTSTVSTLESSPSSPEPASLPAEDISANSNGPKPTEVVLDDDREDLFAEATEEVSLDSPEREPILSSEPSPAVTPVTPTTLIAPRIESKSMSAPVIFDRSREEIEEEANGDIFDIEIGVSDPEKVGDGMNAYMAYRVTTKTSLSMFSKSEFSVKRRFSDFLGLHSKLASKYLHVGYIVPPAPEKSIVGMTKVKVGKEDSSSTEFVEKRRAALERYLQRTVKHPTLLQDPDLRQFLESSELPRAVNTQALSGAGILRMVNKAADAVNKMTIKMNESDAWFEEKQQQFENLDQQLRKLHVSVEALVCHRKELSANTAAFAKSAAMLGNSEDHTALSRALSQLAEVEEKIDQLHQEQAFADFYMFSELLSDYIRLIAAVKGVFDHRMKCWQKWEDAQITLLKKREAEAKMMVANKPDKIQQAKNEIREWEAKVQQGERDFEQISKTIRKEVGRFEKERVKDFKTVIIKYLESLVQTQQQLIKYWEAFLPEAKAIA
inactive: [1] -0.034 | [2] -0.223 | [3] 0.006 | [4] -0.039 | [5] -0.107 | [6] -0.216 | [7] -0.102 | [8] 0.041 | [9] -0.014 | [10] -0.184 | [11] -0.153 | [12] 0.088 | [13] -0.168 | [14] 0 | [15] -0.134 | [16] -0.275 | [17] 0.101 | [18] 0.021 | [19] -0.056 | [20] 0.044

TJP2 isoform 7 (UniProt Q9UDY2)
inactive: [1] 0.006 | [2] -0.026 | [3] 0.064 | [4] -0.017 | [5] 0.056 | [6] -0.089 | [7] 0.071 | [8] 0.071 | [9] 0.068 | [10] -0.065 | [11] 0.05 | [12] 0.149 | [13] 0.014 | [14] -0.207 | [15] -0.191 | [16] -0.025 | [17] 0.009 | [18] 0.014 | [19] -0.094 | [20] 0.002

STAT6 (UniProt P42226)
inactive: [1] -0.083 | [2] -0.037 | [3] 0.028 | [4] -0.011 | [5] -0.132 | [6] -0.269 | [7] 0.171 | [8] -0.123 | [9] 0.043 | [10] -0.033 | [11] 0.027 | [13] -0.082 | [14] -0.181 | [15] -0.115 | [16] 0.155 | [17] -0.099 | [18] -0.042 | [19] -0.164 | [20] 0.179
active: [12] 0.502

SLIRP (UniProt Q9GZT3)
inactive: [1] -0.046 | [2] -0.267 | [3] -0.202 | [4] 0.058 | [5] 0.029 | [6] 0.162 | [7] -0.075 | [8] 0.146 | [9] -0.045 | [10] -0.149 | [11] -0.156 | [12] -0.099 | [13] 0.118 | [14] -0.027 | [15] -0.134 | [16] -0.073 | [17] 0.131 | [18] 0.075 | [19] 0.031 | [20] -0.044

SRFBP1 (UniProt Q8NEF9)
inactive: [1] -0.053 | [2] -0.029 | [3] -0.21 | [4] 0.061 | [5] -0.039 | [6] 0.083 | [7] 0.055 | [8] -0.028 | [9] 0.007 | [10] -0.055 | [11] 0.075 | [12] -0.014 | [13] 0.303 | [14] -0.031 | [15] 0.095 | [16] -0.066 | [17] -0.163 | [18] -0.044 | [19] 0.177 | [20] -0.129

SNX3 (UniProt O60493)
Sequence of UniProt O60493 (O60493 whole entry, looked up): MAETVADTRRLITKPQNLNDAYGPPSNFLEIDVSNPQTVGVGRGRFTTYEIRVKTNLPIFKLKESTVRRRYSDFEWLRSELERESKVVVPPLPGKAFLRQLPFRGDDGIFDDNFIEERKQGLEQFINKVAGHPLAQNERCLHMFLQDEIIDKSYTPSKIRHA
inactive: [1] -0.035 | [2] -0.106 | [3] 0.062 | [4] 0.048 | [6] -0.164 | [7] -0.023 | [8] 0.085 | [9] 0.04 | [10] -0.141 | [11] 0.01 | [12] 0.032 | [13] -0.034 | [14] 0.035 | [15] -0.163 | [17] -0.03 | [18] 0.001 | [19] 0.019 | [20] -0.108
active: [5] -0.385 | [16] -0.339

TFR2 (UniProt Q9UP52)
inactive: [1] 0.068 | [2] -0.182 | [3] -0.001 | [4] -0.016 | [5] 0.032 | [6] 0.03 | [7] -0.023 | [8] -0.038 | [9] -0.019 | [10] -0.097 | [12] -0.012 | [13] 0.012 | [14] -0.074 | [15] 0.006 | [16] -0.026 | [17] -0.019 | [18] 0.054 | [19] 0.025 | [20] 0.041
active: [11] -0.226

TBC1D9B (UniProt Q66K14)
inactive: [1] 0.041 | [2] -0.084 | [3] 0.016 | [4] 0.008 | [5] 0.01 | [6] 0.024 | [7] 0.055 | [8] 0.072 | [9] 0.007 | [10] -0.127 | [11] -0.262 | [12] -0.042 | [13] -0.055 | [14] 0.053 | [15] -0.156 | [16] -0.034 | [17] 0.07 | [18] -0.06 | [19] 0.019 | [20] 0.203
